In the library only some 21% were active in any assay of this set; here they are far more common.
HCV inh: qHTS Assay for Inhibitors of Hepatitis C Virus (HCV); Huh7.5.1 HCVcc-Cre infection, luciferase reporter, 44 h; Potency, µM (doses to about 41.8 µM), for inactives: at the top dose activity change, negative = inhibition, usual class: inhibitors; 340,000 compounds, 3.4% hits; AID 651820, 2012; note: potency is the fitted concentration of half-maximal effect; % is set by controls: 0 for no effect and ±100 for the full control effect
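Reporter virus HCVcc-Cre (~0.5 moi) infects cells exposed to compound; seeding density 1,000 cells/well with 4 h settling beforehand. Luminescence, 15 sec read, taken 44 h post-infection following a 15 min RT substrate incubation.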
HCMV inh: qHTS Assay for inhibitors of the human cytomegalovirus (HCMV) | HFF cells, HCMV-luciferase reporter, 72 h; hits give low values | activity change, negative = inhibition, % at 57.5 µM | 410,000 compounds, 4.5% hits; in the data active = activity change below about -60%; inconclusive = no clear call, values can overlap the other calls; inactive = above about -39%; note: % is set by controls: 0 for no effect and ±100 for the full control effect
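Two compound doses tested in HFFs infected with HCMV-luciferase, MOI 1 PFU/cell, 72 h at 37C. Lysate luminescence read with OneGlo; data normalized against buffer-only and 10uM Salinomycin inhibitor controls.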
Pf growth 48h: Primary qHTS for delayed death inhibitors of the malarial parasite plastid, 48 hour incubation | P. falciparum luciferase growth in erythrocytes, 48 h | Potency, µM (series often up to 28.7 µM), without a hit: top-dose activity change, negative = inhibition, hits mostly inhibitors | 310,000 compounds, 5.9% hits; note: potency is the fitted concentration of half-maximal effect; % is set by controls: 0 for no effect and ±100 for the full control effect
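Luciferase-expressing P. falciparum in infected erythrocytes (2% hematocrit, 0.1% parasitemia final) in RPMI 1640/0.5% Albumax were exposed to compound for 48 hours at 37 C, 5% CO2; growth read as luminescence.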
Cycloheximide cs: Cycloheximide Counterscreen for Small Molecule Inhibitors of Shiga Toxin; 300,000 compounds, 12% hits; max response, %; AID 2314, 2010; cell reporter, cycloheximide protein synthesis inhibition counterscreen; in the data active = max response mostly above about 13%, no sharp cut-off; inactive = mostly below about 14%; note: read at 38.3 µM for the half of the compounds with a filed dose; 0% is about no effect
Pf growth 96h: Primary qHTS for delayed death inhibitors of the malarial parasite plastid, 96 hour incubation; AID 504834, 2011; 320,000 compounds, 6.9% hits; P. falciparum luciferase reporter growth, 96 h; Potency, µM (series often up to 28.7 µM), for the others: top-dose activity change, negative = inhibition, usual class: inhibitors; note: potency is the fitted concentration of half-maximal effect; % is set by controls: 0 for no effect and ±100 for the full control effect
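P. falciparum expressing integrated firefly luciferase, in erythrocytes at 2% hematocrit, 0.05% parasitemia, incubated with compounds 96 h at 37 C, 5% CO2. Growth inhibition read as loss of luminescence; two-generation exposure targets delayed-death apicoplast inhibitors.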
Shiga toxin inh: A qHTS for Small Molecule Inhibitors of Shiga Toxin; Vero cells, Shiga toxin protein synthesis inhibition reporter; inhibition, % at 38.7 µM; 290,000 compounds, 9.2% hits; AID 2315, 2010; in the data active = inhibition mostly above about 28%, no sharp cut-off; inactive = mostly below about 43%; note: 0% is about no effect
An asterisk follows results filed as active; u = inconclusive; x = not tested or not shown; [ ] = dose if it differs, or a comment. Unless noted, calls come from the whole dose curve; as a rule, active = well fitted inhibition curve with a large enough effect; inconclusive = small, poorly fitted or top-dose-only effect, or another doubt; inactive = no such curve, though single readings can be large or run the other way.

SMILES | HCV inh | HCMV inh | Pf growth 48h | Cycloheximide cs | Pf growth 96h | Shiga toxin inh
COc1cc(NC(=O)CN2CCN(c3ccc(F)cc3)CC2)cc(OC)c1 | x | 9 | x | x | x | x
COc1cccc([C@@H]2CC=C(C(=O)O)[C@H](c3ccc(F)cc3)N2S(=O)(=O)c2ccc(C)cc2)c1 | 23% | 3 | u | x | u | x
CCC(=O)Nc1ccc(Cl)c(-c2nc3ncccc3o2)c1 | -17% | 4 | 12% | -1 | -6% | x
Cc1cc(C)cc(NC(=O)c2cc(C)n(Cc3cccs3)c2C)c1 | u | 98 | 138% | 49* | 117% | 53*
COc1ccc(N(C)C(=O)C2CCCN2S(=O)(=O)c2cccc3nsnc23)c(OC)c1 (configuration not stated) | -2% | x | -1% | -2 | -24% | -6
Cn1c(-c2ccc(C=O)s2)nc2ccccc21 | 6% | 149 | x | 23* | u | 71
Cc1oc(-c2cccc(F)c2)nc1CN1CCCCC1CCn1cccn1 (configuration not stated) | -9% | 1 | 13µM* | -2 | 0% | 10
CN1C[C@@H](NS(=O)(=O)N(C)C)C[C@@H]2c3cccc4c3c(cn4C)C[C@H]21 | x | x | -46% | x | 13µM* | x
COC(=O)C(C(=O)OC)C(CC(=O)c1ccc(C)cc1)c1cc(OC)c(OC)c(OC)c1 (configuration not stated) | -9% | -3 | -7% | -3 | u | 2
O=C(NC1CC2CCC(C1)N2Cc1nnnn1Cc1ccco1)NC12CC3CC(CC(C3)C1)C2 (configuration not stated) | -20% | u | 12µM* | 4 | x | -11
CCOc1ccc(Br)cc1C(=O)Nc1ccc(C(=O)NCC(C)C)cc1 | u | -80* | u | -3 | u | 11
O=C(NCc1cn2ccccc2n1)c1ccc2c(c1)OCO2 | 5% | -17 | x | -2 | -15% | -17
Cc1cc(C)cc(NC(=O)C2CCN(S(=O)(=O)c3c(C)noc3/C=C/c3ccco3)CC2)c1 | x | -38 | x | x | x | x
CCOc1ccc(CCNS(=O)(=O)c2ccc(-c3ccc(=O)[nH]n3)o2)cc1OCC | 0% | 9 | u | -1 | 15% | -5
O=C(Nc1ccccn1)c1ccccc1 | 2% | 41 | x | x | x | x
Cc1ccccc1NC(=O)c1csc2c1CCCC2 | 6% | -10 | u | 41* | 13% | 100*
COc1ccc(C(c2nnnn2C2CCCC2)N2CCC(C)CC2)c(OC)c1 (configuration not stated) | -26% | -37 | 12µM* | -2 | 3% | -12
CCCN(C(=O)Cc1coc2cc(OC)ccc12)C1CCS(=O)(=O)C1 (configuration not stated) | 17% | 6 | x | x | x | x
COCCN(C(=O)COC(=O)/C=C/c1cccc(OC)c1)c1c(N)n(CC(C)C)c(=O)[nH]c1=O | 5% | 4 | u | x | 19% | x
COc1cc(CN2CCCC(N3CCN(c4ccc(F)cc4)CC3)C2)ccc1F (configuration not stated) | -11% | -8 | 2.1µM* | 9 | 0.66µM* | -8
COC(=O)[C@@]1(Cc2ccc(F)cc2)[C@H]2c3cc(C(=O)N4CCCC4)n(CCN4CCNC4=O)c3C[C@H]2CN1C(=O)c1ccccc1 | x | -13 | x | x | x | x
Cc1nc2c(oc3ccccc32)c(=O)o1 | 11% | 78 | u | 88* | x | 144*
CC1=C(C(=O)Nc2cccc(C(=O)NC3CCCC(C)C3C)c2)SCCO1 (configuration not stated) | 13µM* | 0 | -16% | -5 | u | 2
Cc1cccc(-n2nc(C)cc2N)c1 | 6% | 27 | 66% | 13 | 117% | -8
CCN1CCN(C(=O)c2ccc(Sc3ccccc3Cl)c([N+](=O)[O-])c2)CC1 | -12% | -11 | -2% | -6 | -4% | -13
CCCCN1C2=NCCCN2c2ccccc21 | 13% | 10 | u | -2 | 10µM* | -20
CC(=O)c1ccc(N2CCN(C(=O)c3cc4c(s3)CCCC4)CC2)cc1 | u | -17 | 0%[5.75 µM] | 18* | -25% | 71*

Screens from PubChem.
